Inconclusive results are not listed. Active and inactive are the calls of the source. Calls follow the shape of the dose curve; as a rule, active = well fitted activation curve with a large enough effect; inconclusive = small, poorly fitted or top-dose-only effect; inactive = no such curve, though single readings can be large or run the other way.
assay: qHTS assay for re-activators of p53 using a Luc reporter: Hit Validation with no p53 Expressed; settings: p53-null cells, luciferase reporter counter-screen; series mostly up to 46.1 µM; activity change, positive = activation: at the top concentration; also: 0% is about no effect
Method in brief: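 Counter-screen of primary hits in a cell line not transfected with p53, in Opti-MEM with 10% FBS; compounds at several concentrations (10 mM stock, 1:5; top 46.1 µM in well), 24 h at 37 deg C, 5% CO2. Luminescence read after 10 min with Amplite reagent.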

Row | SMILES | activity change, positive = activation
1 | CN(/N=C/c1ccc2c(c1)OCO2)c1ccccc1 | 12.6% (inactive)
2 | Cc1csc(NC(=O)CSc2nnc(-c3cccs3)n2C)n1 | -34.1% (inactive)
3 | Cn1c(=N)n(CC(=O)c2ccc(Cl)c(Cl)c2)c2ccccc21 | 57.6% (inactive)
4 | COc1ccc(-n2cc(-c3ccccc3)[nH]c2=S)cc1 | 10.4% (inactive)
5 | O=C(COC(=O)c1cn(-c2ccccc2)nc1-c1ccc(F)cc1)Nc1ncc(Cl)cc1Cl | 13.6% (inactive)
6 | CCOc1ccc(S(=O)(=O)c2c(C(=O)c3ccc(C)cc3)cnc3cc4c(cc23)OCCO4)cc1 | -4.04% (inactive)
7 | CCc1ccc(-n2cc(-c3ccc([N+](=O)[O-])cc3)[nH]c2=S)cc1 | 56.6% (inactive)
8 | N#Cc1nc(COc2ccccc2)oc1N1CCOCC1 | 0.149% (inactive)
9 | C1=C(CCNc2ncnc3nc[nH]c23)CCCC1 | 52.6% (inactive)
10 | CC1CCC(NC(=O)C2CCN(C(=O)Nc3ccccc3)CC2)CC1 (centres undefined) | 9.02% (inactive)
11 | O=C(CC(=O)c1ccccc1O)c1cccc(F)c1 | -34% (inactive)
12 | O=C(COc1ccccc1[N+](=O)[O-])N/N=C/c1cccc(OC(=O)c2ccc3c(c2)OCO3)c1 | -0.202% (inactive)
13 | Cc1ccc(C(=O)Nc2nnc(SCC(=O)N3CCCc4ccccc43)s2)cc1 | -62.4% (inactive)
14 | O=C(Nc1ccc(Cl)cc1)Nc1nnc(SCc2ccccc2)s1 | -21.5% (inactive)
15 | O=C(Nc1nnc(-c2cccs2)o1)c1cccc(C(F)(F)F)c1 | -41.9% (inactive)
16 | COc1cccc(Oc2ccc(N)cn2)c1 | -16.6% (inactive)
17 | CCN(CC)C(=O)CSc1ncnc2c(-c3cccs3)nsc12 | 8.65% (inactive)
18 | Cc1ccc2c(c1)CCCN2C(=O)Nc1ccc2c(c1)OCO2 | -5.86% (inactive)
19 | Cc1cc(C)nc(SCC(=O)OCC(=O)Nc2nc3ccccc3s2)n1 | 93.7% (inactive)
